Results with a measured potency or affinity are listed apart. Active and inactive are the calls of the source.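 Rule for the calls: active = fitted half-maximal concentration for loss of cell signal no higher than twice the top valid tested concentration; inconclusive = flat curve at 30 to 70% inhibition, or poor fit; inactive = flat within 30%, signal rise, or potency above limit.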
Assay: MDA-MB-231 cell growth inhibition, dose response, cytotoxicity control for RAD54 inhibitor project, CellTiter-Glo luminescence, cherry-pick (AID 651692);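 note: 0% = median of sample compound wells and -100% = staurosporine control wells; more negative values mean stronger loss of viable cell signal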
Conditions: MDA-MB-231 viability, 24 h; series mostly up to 26 µM; activity change, negative = growth inhibition: at the top concentration

Compound | activity change, negative = growth inhibition
c1cc2c3c(cccc3c1)C(N1CCCCC1)=N2 | 4.52% (inactive)
CCC(=O)N(Cc1cc2cc(OC)ccc2[nH]c1=O)c1cc(C)ccc1C | 4.92% (inactive)
COc1cc2nc(N3CCNCC3)nc(N)c2cc1OC | -7.31% (inactive)
CCN1CCN(c2cc(C)c3cc(NC(=S)N4CC(C)CC(C)C4)ccc3n2)CC1 (configuration not stated) | -2.48% (inactive)
CCCCN(CC)CCNC(=O)c1cc2c(=O)n(C)c3ccccc3c2n1C | -11.7% (inactive)
N=c1c(C(=O)NCCN2CCOCC2)cc2c(=O)n3ccccc3nc2n1CCc1ccccc1 | 10.1% (inactive)
COc1ccc(-c2cnc3c(NC(C)=O)cc(-c4cccc(C(=O)NCCN(C)C)c4)cn23)cc1OC | -9.16% (inactive)
Cc1cccc(Cn2c(Sc3nc(C)cs3)nc3c2c(=O)[nH]c(=O)n3C)c1 | 14.1% (inactive)
CCN1CCN(c2cc(C)c3cc(NC(=S)NCCCN4CCc5ccccc5C4)ccc3n2)CC1 | -3.87% (inactive)
CCn1c(=N)c(C(=O)NC)cc2c(=O)n3cccc(C)c3nc21 | -5.42% (inactive)
CC(=O)Nc1cc(-c2cccc(C(=O)NCCN(C)C)c2)cn2c(-c3ccc(S(C)(=O)=O)cc3)cnc12 | -5.24% (inactive)
CCNC1CCC(Nc2ccnc3cc(Cl)ccc23)CC1 (configuration not stated) | 5.14% (inactive)
CCOC(=O)c1cnc2ccc(OC)cc2c1Nc1ccc(N2CCN(C)CC2)cc1 | -2.13% (inactive)
CCN(CC)CCCNC(=O)c1cc2c(=O)[nH]c3ccc(C)cc3c2s1 | 0.14% (inactive)
CCCCN(CC)CCCNC(=S)Nc1ccc2nc(N3CCN(CC)CC3)cc(C)c2c1 | -2.93% (inactive)
CCN(CC)CCN(C(=O)C1=COCCO1)c1nc2c(OC)ccc(OC)c2s1 | 6.87% (inactive)
Cc1nnc2c(N3CCN(CCO)CC3)nc3ccccc3n12 | 5.79% (inactive)
